Consider 79 compounds from PubChem BioAssay AID686949 (The Scripps Research Institute Molecular Screening Center, 2013).

Hit rate of the full screen: of about 3,200 compounds, about 2,200 (69%) were called active. So high a share suggests a set chosen from earlier hits. These entries were drawn from the full list. Values without a mark were called inactive.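 Rule for the calls: active = activation, as change over the incubation, above the mean of all tested compounds plus 3 SD (cut at about 13% in these data); inactive = the rest.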

The target of this assay is Kallikrein-7 (Homo sapiens) (UniProt P49862). The assay is described as follows: proKLK7 zymogen activators, confirmation, biochemical, fluorescence intensity, triplicate (AID 686949). To be noted: purified proKLK7, EDANS-DABCYL substrate fluorescence; at 7 µM; stronger effect = higher value; scaled: vehicle 0, mature enzyme 100.
Chain of Kallikrein-7 (Homo sapiens) (P49862 whole entry, looked up): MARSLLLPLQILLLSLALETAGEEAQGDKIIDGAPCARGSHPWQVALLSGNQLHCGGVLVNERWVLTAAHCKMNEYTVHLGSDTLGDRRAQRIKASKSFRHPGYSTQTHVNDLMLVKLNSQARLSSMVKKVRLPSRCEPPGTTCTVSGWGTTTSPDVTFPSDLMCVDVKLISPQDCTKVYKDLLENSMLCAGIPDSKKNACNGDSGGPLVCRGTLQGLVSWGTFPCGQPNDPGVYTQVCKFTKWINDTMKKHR
Regarding `CC(C)(C)OC(=O)c1c(N)n(CCCN2CCCC2=O)c2nc3ccccc3nc12`, the activation is 69.5% (active).
With `Cc1cc(C)c(C#N)c(SCC(=O)NN2CC(=O)N(c3ccccc3F)CC2=O)n1` the figure was 52.8% (active); with `CCN(CC)CCCC(C)n1c2nc(=O)[nH]c(=O)c-2nc2cc(Cl)ccc21` (centres undefined), 75.6% (active).
Consider `CCc1nc(Nc2ccc(NC(C)=O)cc2)c2oc3ccccc3c2n1`, for which the activation is 69.9% (active).
For the compound `Cc1cc2cc3n(c2nn1)N=C(Cl)CC3`, the activation was 33.3% (active).
With `COC(=O)c1cc(N2CCNCC2)nc2ccccc12` the figure was 17.1% (active).
With `COC(=O)Cc1nc2c(N)nc(N)nc2[nH]c1=O` the figure was 18.7% (active).
As for `CCCCc1cc(=O)oc2cc(C)cc(OCc3nn[nH]n3)c12`, the activation was 28.8% (active).
Regarding `CCN1CCc2c(C#N)c(NCc3ccccc3)nc(NCCO)c2C1`, the activation is 31.4% (active).
With `COc1c(N2CCN(C(=S)Nc3ccccc3F)C(C)C2)c(F)cc2c(=O)c(C(=O)O)cn(C3CC3)c12` (centres undefined) the figure was 18.5% (active); with `CC1(C)CC(=O)c2cc(OCC(=O)NCC3CCCO3)ccc2O1` (centres undefined), 48.1% (active).
With `CC(=O)Nc1nc(C)c(-c2csc(Nc3ccc(S(N)(=O)=O)cc3)n2)s1` the figure was 17.4% (active); with `Cc1cc(C)c2c(n1)nn1c(-n3ccnc3)cc(C)nc21`, 50.2% (active); with `CCCN(CC(=O)NC(=O)NC1CCCCC1)CC(=O)Nc1cc(Cl)ccc1Cl`, 1.91%.
With `O=C(O)c1ccc2c3c(cccc13)C(=O)N(OS(=O)(=O)c1ccccc1)C2=O` the figure was 181% (active).
As to `CC(=O)Nc1ccc(-c2cn3cccnc3n2)cc1`, the activation was 74% (active).
As for `COc1cc2c(cc1OC)C(C(C)C)=NC(C)(C)C2`, the figure is 63.8% (active); as for `COC(=O)c1c(C)c(C)nc(N)c1C#N`, 71.3% (active).
As to `COc1ccc2oc(=O)c(C(=O)N3CCCC3)cc2c1`, the activation was 23.8% (active).
As for `CCOc1c2ccc(C(=O)NCc3ccc4c(c3)OCO4)cc2nn1C`, the figure is 7.8%; as for `Cc1cc(C)c2nc3nc(C)cc(C)c3c(N)c2c1`, 69% (active); as for `COc1ccc2nc(-c3ccccn3)ccc2c1`, 3.28%.
With `CC(C)(C)C(=O)Nc1ccc(-c2cn3cccnc3n2)cc1` the figure was 73.9% (active).
With `COc1ccc(CNC(=O)COC(=O)C2=Cc3ccccc3OC2)cc1` the figure was 9.73%.
Take `CN(C)C(=O)c1coc2nc3ccccc3nc12`: the activation was 104% (active).
With `O=c1oc2c(CN3CCCCC3)c(O)ccc2c2c1CCCCC2`, the activation was 74.6% (active).
With `O=c1c(-c2ccccc2)coc2c(CN3CCOCC3)c(O)ccc12` the figure was 18.1% (active); with `Cc1cc(=O)oc2c3c(cc(OCC(=O)NCCC(=O)N[C@@H](C)C(=O)O)c12)OC(C)(C)CC3`, 58.2% (active); with `COC(=O)C1=NN(c2ccccc2)C2C(=O)N(c3ccccc3OC)C(=O)C12` (centres undefined), 21.2% (active).
In the case of `COc1ccc(C2=CC(c3cccc(OC)c3)n3nnnc3N2)cc1` (centres undefined), the activation is -12.2%.
For the compound `CCOCCCNC(=O)c1cc2c(=O)n3ccccc3nc2s1`, the activation is 74.1% (active).
As for `COc1cc2c(cc1OC)CC1(CCCCC1)N=C2`, the figure is 43.5% (active); as for `COCC(=O)Nc1nnc(COc2ccccc2)s1`, -0.07%.
Take `CN1c2ccccc2-c2nc3ccccc3n2C1c1ccco1` (centres undefined): the activation is 7.38%.
As for `CNC(=O)COC(=O)c1cc(-c2ccc(OC)cc2)nc2ccccc12`, the figure is 88.7% (active); as for `COCc1cc(=O)[nH]c2cc(NC(=O)C(F)(F)F)c(C)cc12`, 239% (active).
In the case of `C=CCn1c(N)c(S(=O)(=O)c2cccs2)c2nc3ccccc3nc21`, the activation was 8.74%.
With `Cc1ccsc1-c1cc(C(=O)O)c2c(ccc3ccccc32)n1` the figure was 19.8% (active).
As for `CCOC(OCC)c1ccc(/C=C\c2nccc(N)n2)cc1`, the figure is -9.52%; as for `CC(OC(=O)c1ccccc1NCCO)C(=O)Nc1ccnn1C(C)C` (centres undefined), 26.1% (active); as for `Cc1cccc(C)c1NC(=O)C(c1ccccc1)N1CC(=O)Nc2ccccc21` (centres undefined), 40.3% (active).
As for `Nc1ccc2nn(-c3ccc(Cl)cc3)nc2c1`, the figure is 65.8% (active); as for `CC(C)(C)Nc1c(-c2cccs2)nc2ccccn12`, -59.6%; as for `COC(=O)c1cnn2c(C(F)(F)F)cc(-c3ccco3)nc12`, 38.9% (active).
As to `COC(=O)c1ccc(C2C3=C(Nc4nnnn42)c2ccccc2OC3)cc1` (centres undefined), the activation is 5.83%.
As for `O=C(O)c1ccc2c(c1)C(=O)N(c1ccc(/C=C/C(=O)c3ccccc3)cc1)C2=O`, the figure is 703% (active); as for `CCS(=O)(=O)Nc1cc(C(=O)OC)ccc1C(=O)OC`, 10%; as for `CC(=O)Nc1cc2ccc(OC(C)=O)cc2oc1=O`, 125% (active).
With `O=C1NC(c2cccc(Cl)c2)Nc2ccccc21` (centres undefined) the figure was 20.5% (active).
As for `CC(C)=NN1C(=O)c2ccccc2NC1(C)C`, the figure is 25% (active); as for `COc1cccc(OCc2cc(/C=N/NC(=O)c3nc(Cl)c(Cl)c(N)c3Cl)ccc2OC)c1`, 62.4% (active); as for `CCN(CC(=O)Nc1c(F)cccc1F)C(=O)c1ccc(-c2ccc(C(C)=O)cc2)o1`, -16.9%.
For `CCOC(=O)NN1C(=O)c2ccccc2NC1c1cccc(O)c1` (centres undefined), the activation is 19.6% (active).
With `CCOc1ccc(-n2c(SCC(=O)Nc3cc(C)c(NC(=O)c4ccccc4)cc3OC)nnc2-c2cccs2)cc1` the figure was 15.9% (active).
As for `CCOC(=O)c1[nH]c2ccc(OC)cc2c1NC(=O)CCN1CCN(Cc2ccccc2)CC1`, the figure is 1.17%.
With `Cc1c(C)c2c(OCC(=O)NCCCO)cc3c(c2oc1=O)CCC(C)(C)O3` the figure was 44.6% (active); with `COCCCn1c(-c2cccs2)nc2nc3ccccc3nc21`, 24.1% (active); with `CCN1CCCC1CNC(=O)c1cc2cc(OC)c(OC)cc2[nH]1` (centres undefined), 24.7% (active).
As to `O=C(Oc1c(-c2ccco2)oc2ccccc2c1=O)c1cccnc1`, the activation is 22.3% (active).
As for `CN(C(=O)c1cc2c(=O)n3ccccc3nc2s1)C1CCCCC1`, the activation is 33% (active).
With `CN(CCc1ccccn1)S(=O)(=O)c1ccc2c3c(cccc13)C(=O)N2` the figure was 68.2% (active); with `CNc1cncc(-c2ccc(NS(C)(=O)=O)cc2)n1`, 39.7% (active).
As for `CCN1CCN(C(=O)Cn2nc(C)n3c(cc4c(OC)cccc43)c2=O)CC1`, the figure is 21% (active).
For `Cc1ccc2nc3c(cc(C(=O)NCCc4ccccc4)c(=N)n3CC3CCCO3)c(=O)n2c1` (centres undefined), the activation is -15.4%.
As for `CCNC(=S)Nc1ccc2c(c1)c(=O)n(C)n2Cc1ccc(Cl)cc1`, the figure is -4.46%.
In the case of `N#CC1=C(N)Oc2c(sc3ccccc23)C1c1ccco1` (centres undefined), the activation was -25.1%.
As for `Cc1coc2c1c(C)cc1oc(=O)c(CC(=O)NCC(=O)N[C@H](C(=O)O)C(C)C)c(C)c12`, the figure is 38.2% (active); as for `CC1CCCN(C(=O)c2cc(-c3ccco3)nc3ccccc23)C1` (centres undefined), 36.6% (active); as for `Cc1cccn2c(=O)c3cc(C(=O)NCCN4CCOCC4)c(=N)n(Cc4cccnc4)c3nc12`, 17.1% (active).
In the case of `CCOC(=O)C1=C(O)/C(=C/c2ccc(OCC(=O)Nc3ccc(C)cc3)cc2)N=C1C`, the activation was 2.24%.
In the case of `CCCc1cc(=O)oc2c(C)c(O)c(CN3CCCCC3)cc12`, the activation is 62.8% (active).
As for `Clc1ccc(-c2cccc3nccn23)cc1`, the figure is 8.31%; as for `COCC(C)OC(=O)c1c(N)n(CCCN2CCOCC2)c2nc3ccccc3nc12` (centres undefined), 20% (active); as for `Cc1cccn2c(=O)c3cc(C#N)c(=NC(=O)c4cccnc4)n(CC4CCCO4)c3nc12` (centres undefined), -75.3%.
As for `Cc1ccc(-c2nn(-c3ccccc3)cc2/C=C/C(=O)Nc2cccc(S(N)(=O)=O)c2)cc1`, the figure is 263% (active); as for `CCCCN(C)CCCNC(=O)c1cc(-c2cccs2)nc2ccccc12`, -47.1%; as for `Cc1nc2ccccc2cc1O`, -5.12%.
With `Cc1cc(N2CCOCC2)nc2ccc(NC(=S)N3CCN(Cc4ccccc4)CC3)cc12` the figure was 9.27%.
`COC(=O)Cc1cc(=O)oc2c(C)c(O)ccc12`: the activation is 68% (active).
